# Data: PubChem BioAssay AID651814 (National Center for Advancing Translational Sciences (NCATS), 2012)
# The whole screen tested about 2,100 compounds, of which about 590 (28%) were called active. About 42% were inconclusive and are not listed. Some of the results follow. A number with no mark means an inactive call. Calls come from the whole dose curve; as a rule, active = well fitted inhibition curve with a large enough effect; inconclusive = small, poorly fitted or top-dose-only effect; inactive = flat fitted curve, though single readings scatter.
# Molecular target: DNA dC->dU-editing enzyme APOBEC-3F (Homo sapiens) (UniProt Q8IUX4)
# Assay: qHTS for inhibitors of Vif-A3F interactions: Cherry picks; note: nearly all actives have a fitted effect of over 70% in size;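 for max response: % of control where 0% means no effect; active compounds raise eYFP fluorescence by blocking Vif-driven A3F loss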
# Details: HeLa A3F-eYFP + Vif (tagged APOBEC3F with the HIV-1 protein that degrades it), eYFP fluorescence, 24 h
# From the text: The recent discovery and characterization of host restriction factors, which provide a potent defense to invading retroviruses, has provided new targets for antiviral drug development. APOBEC3G (A3G) and APOBEC3F (A3F) are potent cytidine deaminases that block HIV-1 replication; HIV-1 expresses the Vif protein, which counteracts A3G and A3F by binding to them and inducing their proteasomal degradation. The Vif-A3G and Vif-A3F interactions provide two potential targets for development of small molecules which can interfere with the ability of Vif to degrade A3G or A3F. […] To identify inhibitors that can interfere with Vif mediated degradation of A3G and A3F, we have developed Hela cell lines that stably express A3G or A3F tagged with eYFP at the C-terminal end (A3G-eYFP or A3F-eYFP, respectively) and Vif. In the absence of an inhibitor, Vif induces degradation of A3G-eYFP and A3F-eYFP, and the cells are not fluorescent. In the presence of an inhibitor, it is expected that Vif will be unable to degrade A3G-eYFP and/or A3F-eYFP, resulting in an increase in yellow fluorescence. In this assay, Vif A3F was screened against the cherry picks ordered from the MLSMR. NIH Chemical Genomics Center [NCGC] NIH Molecular Libraries Probe Centers Network [MLPCN] MLPCN Grant: MH093245 Assay Submitter (PI): Vinay Pathak, National Cancer Institute
# A3F-Vif cells were harvested from T225 flask and resuspended in phenol free OPTI-MEM medium with 5% FBS. Then 5 uL of 140,000 cells/mL resuspended cells was dispensed into each well of low base Aurora COC 1,536-well plates (black walled, clear bottom) using a Multidrop Combi dispenser. After overnight culture at 37 deg C with 5% CO2, a total of 23 nL of compounds at 5 selected concentrations from the NPC or positive control (2 mM stock of MG132) in DMSO was transferred to each well of the assay plate using a pintool (Kalypsys, San Diego, CA), and the plates were further incubated at 37 deg C with 5% CO2 for 24 hours. After that, the plates were measured on Acumen Explorer (TTP Lab Tech). The fluorescence was detected by 488 nm/Ex and […].
# Potency is the fitted concentration of half-maximal effect.
# Chain of DNA dC->dU-editing enzyme APOBEC-3F (Homo sapiens) (Q8IUX4 whole entry, looked up): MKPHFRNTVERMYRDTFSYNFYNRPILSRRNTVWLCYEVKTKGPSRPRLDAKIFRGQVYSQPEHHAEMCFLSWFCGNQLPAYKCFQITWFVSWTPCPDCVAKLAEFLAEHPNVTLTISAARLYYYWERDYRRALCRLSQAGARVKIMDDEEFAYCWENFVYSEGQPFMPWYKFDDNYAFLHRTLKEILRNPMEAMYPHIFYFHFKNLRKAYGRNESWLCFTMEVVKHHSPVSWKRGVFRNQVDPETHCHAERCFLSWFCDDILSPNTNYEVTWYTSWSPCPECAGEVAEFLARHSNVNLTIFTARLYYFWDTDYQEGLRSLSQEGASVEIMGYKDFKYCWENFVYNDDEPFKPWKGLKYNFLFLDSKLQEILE
Structure (SMILES),Potency,max response [%]
O=c1c2ccccc2nc(/C=C/c2ccc([N+](=O)[O-])o2)n1-c1ccc(O)cc1,12.5 µM (active),
Cc1cc(/C=C2\C(=O)NC(=O)N(c3ccc(Br)cc3)C2=O)c(C)n1C,,-6.73
Cc1nn(Cc2ccccc2)c(C)c1C(=O)OCC(=O)Nc1ccccc1SCC#N,14 µM (active),
Cc1ccc(CNC(=O)c2ccccc2NC(=O)c2nsc3ccccc23)cc1,20.6 µM (active),
Cc1ccc(N2C(=O)NC(=O)/C(=C\C=C\c3ccco3)C2=O)cc1C,,-16.6
Cc1ccc(/C=C2/C(=O)NC(=O)N(CCc3ccc(F)cc3)C2=O)s1,,-13.3
COc1cc(C2C(C#N)=C(N)Oc3cc(O)ccc32)cc(OC)c1OC (stereo not drawn),1.98 µM (active),
CCN(CC)c1ccc(C=C2C(=O)N(C)C(=S)N(C)C2=O)o1,3.96 µM (active),
CN1CCN(c2ccc(/C=C3\C(=O)NC(=S)N(c4cccc(Br)c4)C3=O)o2)CC1,18.4 µM (active),
CN1/C(=C\C=C2C(=O)NC(=O)NC2=O)C(C)(C)c2ccccc21,,-9.38
CCS(=O)(=O)N1N=C(c2cccc(NS(C)(=O)=O)c2)CC1c1ccccc1 (stereo not drawn),23.1 µM (active),
CCN(CC)c1ccc(N=Cc2c(O)n(CCC3=CCCCC3)c(=O)[nH]c2=O)cc1,3.66 µM (active),
CN1C(=O)C(=Cc2ccc(N3CCOCC3)o2)C(=O)N(C)C1=O,18.4 µM (active),
CC(C)CCCn1c(O)c(/C=C2/C=CC=N2)c(=O)[nH]c1=O,18.4 µM (active),
CCN(CC)c1ccc(N=Cc2c(O)n(Cc3ccccc3)c(=O)[nH]c2=O)cc1,3.26 µM (active),
CC(C)c1ccc(N2C(=O)NC(=O)/C(=C\C=C\c3ccco3)C2=O)cc1,17.7 µM (active),
O=C1NC(=S)SC1=Cc1ccc(N(CCCl)CCCl)cc1,14 µM (active),
O=c1[nH]c(=O)n(Cc2ccccc2Cl)c(O)c1/C=C1/C=CC=N1,9.2 µM (active),
CN1C(=O)C(=Cc2ccc(N3CCCCC3)o2)C(=O)N(C)C1=S,5.17 µM (active),
Nc1ccc2c3c(cccc13)-c1ccccc1-2,4.11 µM (active),
O=C1NC(=O)N(c2ccc3c(c2)OCO3)C(=O)/C1=C\c1ccc(N2CCCCC2)o1,18.4 µM (active),
COC(=O)C1=C(C)N(Cc2ccco2)C(=O)/C1=C\c1ccc(N(C)C)cc1,13 µM (active),
O=C1NC(=O)N(Cc2ccc(F)cc2)C(=O)/C1=C\C=C\c1ccco1,,-29.5
COCCNC(=O)c1c(NC(=O)c2ccc(Br)o2)n(Cc2ccccc2)c2nc3ccccc3nc12,,-6.71

Structure (SMILES),Potency,max response [%]
CN1C(=O)C(=Cc2ccc(N3CCOCC3)o2)C(=O)N(C)C1=S,23.1 µM (active),
O=c1[nH]c(CN2CC=C(c3ccccc3)CC2)nc2scc(-c3ccccc3)c12,18.4 µM (active),
O=c1nc(/C=C/c2ccc(Cl)cc2Cl)cc(C(F)(F)F)[nH]1,,-25.1
CCCCNC(=O)/C(C#N)=c1\s/c(=C\c2ccccc2OC(F)F)c(=O)n1CCCOC,16.4 µM (active),
Cc1cccc(-n2c(/C=C/c3c(C)[nH]c4ccccc34)nc3ccccc3c2=O)c1,20.6 µM (active),
CN1C(=O)/C(=C\c2ccc(N3CCCCC3)o2)C(=O)NC1=S,14 µM (active),
CC/C(=N\NC(=O)c1ccccc1O)c1c(O)n(Cc2ccccc2)c(=O)[nH]c1=O,,-28.7
CCC(C)N1C(=O)/C(=C\c2ccc(N3CCCCCC3)cc2)C(=O)NC1=S (stereo not drawn),,-14.3
O=C(Cc1ccccc1)c1ccccn1,17.7 µM (active),
COc1ccccc1-n1c(/C=C/c2ccc(O)cc2)nc2ccccc2c1=O,,-0.327
Cc1cc(N2CCCC2)ccc1C=C(C#N)C#N,7.31 µM (active),
CCN(CC)c1ccc(/C=C2\C(=O)NC(=S)N(C)C2=O)o1,14 µM (active),
O=Cc1c(C(=O)O)n(Cc2ccc(Cl)cc2)c2ccccc12,20.6 µM (active),
O=C1NC(=O)N(c2ccc3c(c2)OCO3)C(=O)/C1=C/c1ccc(N2CCCCC2)o1,23.1 µM (active),
CC1=CC(=Cc2sc3ccccc3[n+]2C)C=C(C)O1,5.17 µM (active),
Cc1ccccc1-n1c(/C=C/c2ccc(N(C)C)cc2)nc2ccccc2c1=O,3.26 µM (active),
Cc1cccc(CN2CCCC(C(=O)c3cccc(OC(C)C)c3)C2)n1 (stereo not drawn),,3.61
O=C1NC(=O)N(Cc2ccc(F)cc2)C(=O)/C1=C\c1ccoc1,,-24.2
ClCCN(CCCl)c1ccc(C=Cc2ccncn2)cc1,,-17
CCCCCn1c(NC(=O)c2ccco2)c(C(=O)OCC)c2nc3ccccc3nc21,15.8 µM (active),
CCCCn1c(O)c(C(=O)/C=C/c2c[nH]c3ccccc23)c(=O)[nH]c1=O,12.5 µM (active),
CN(C)c1ccc(/C=C/C=C2/C(=O)NC(=O)N(c3ccccc3)C2=O)cc1,16.4 µM (active),
CN1C(=O)/C(=C/c2ccc(N3CCCCCC3)o2)C(=O)NC1=S,12.5 µM (active),
CC(=O)OC1C2(CC3N4C(=O)C5(CO)SSC4(CC31O)C(=O)N5C)OC(C)C(C)(C)C2=O (stereo not drawn),6.27 µM (active),
